Measurements published in publication PMC11995724, “Antibiotic target discovery by integrated phenotypic and activity-based profiling of electrophilic fragments” (Cell chemical biology, 2025).
About 110 (3.4%) of roughly 3,200 compounds showed an effect of 50% or more. For the sample, strong results were picked, then their nearest neighbours and some compounds at random.

tested on: T1, V. cholerae SAD30; set-up: species or system S. aureus MSSA476 (TSB) or V. cholerae SAD30 (LB); 384-well bacterial growth screen at 25 uM, OD600 relative to DMSO control; details: relative growth, OD600, LB; 25 µM; inhibitor
T1 construct: SAD30

Compound	% of control remaining
O=C1C=CC(=O)N1c1cccc([N+](=O)[O-])c1 [10-P15, 1-(3-nitrophenyl)-2,5-dihydro-1H-pyrrole-2,5-dione]	35.6906%
Cn1c(=O)oc2cc(C(=O)CCl)ccc21 [10-F07, 6-(2-chloroacetyl)-3-methyl-2,3-dihydro-1,3-benzoxazol-2-one]	44.886%
Cc1cc(CO[C@H]2CC[C@H](NC(=O)CCl)CC2)on1 [6-K19, 2-chloro-N-[(1r,4r)-4-[(3-methyl-1,2-oxazol-5-yl)methoxy]cyclohexyl]acetamide]	92.9756%
Cc1ccc([N+](=O)[O-])cc1N1C(=O)C=CC1=O [10-O14, 1-(2-methyl-5-nitrophenyl)-2,5-dihydro-1H-pyrrole-2,5-dione]	26.6511%
COc1ccc(C=C(C#N)C(=O)Nc2ccc(Cl)c(Cl)c2)cc1 [8-C03, 2-cyano-N-(3,4-dichlorophenyl)-3-(4-methoxyphenyl)prop-2-enamide]	89.395%
Cc1cc(C(=O)C(C)Cl)c(C)n1Cc1ccco1 (centres unmarked) [10-E06, 2-chloro-1-{1-[(furan-2-yl)methyl]-2,5-dimethyl-1H-pyrrol-3-yl}propan-1-one]	94.9153%
O=C(CCl)NC1CCCc2nc(-c3ccccc3)sc21 (centres unmarked) [7-B04, 2-chloro-N-(2-phenyl-4,5,6,7-tetrahydro-1,3-benzothiazol-7-yl)acetamide]	86.833%
Cc1cc(C(=O)CCl)c(C)n1CCc1ccccc1 [10-B18, 2-chloro-1-[2,5-dimethyl-1-(2-phenylethyl)-1H-pyrrol-3-yl]ethan-1-one]	95.3828%
C=CCNC(=O)C(C#N)=Cc1cccc(C(F)(F)F)c1 [8-L09, 2-cyano-N-(prop-2-en-1-yl)-3-[3-(trifluoromethyl)phenyl]prop-2-enamide]	71.8559%
CC(Cl)C(=O)N(CCc1ccc(F)cc1F)C(C)C (centres unmarked) [6-D18, 2-chloro-N-[2-(2,4-difluorophenyl)ethyl]-N-(propan-2-yl)propanamide]	71.5897%
CCCc1ccc(C(=O)CCl)cc1 [10-C04, 2-chloro-1-(4-propylphenyl)ethan-1-one]	109.254%
C=CC(=O)N1CCC(C(=O)NCc2ccoc2C)CC1 [1-E14, N-[(2-methylfuran-3-yl)methyl]-1-(prop-2-enoyl)piperidine-4-carboxamide]	89.0882%
O=C(CCl)c1ccc(C(F)(F)F)cc1 [10-B10, 2-chloro-1-[4-(trifluoromethyl)phenyl]ethan-1-one]	79.174%
CC(c1ccccc1F)N1CCCC(NC(=O)CCl)C1=O (centres unmarked) [5-I10, 2-chloro-N-{1-[1-(2-fluorophenyl)ethyl]-2-oxopiperidin-3-yl}acetamide]	94.4836%
CCOC=C(C#N)C(=O)N1CCN(S(=O)(=O)c2cc[nH]n2)CC1 [9-D06, 3-ethoxy-2-[4-(1H-pyrazole-3-sulfonyl)piperazine-1-carbonyl]prop-2-enenitrile]	86.1319%
C=CC(=O)NCCn1cc(Cl)c(C(F)(F)F)n1 [2-F03, N-{2-[4-chloro-3-(trifluoromethyl)-1H-pyrazol-1-yl]ethyl}prop-2-enamide]	108.106%

Compound	% of control remaining
CC(Cl)C(=O)N(C)CCn1c(=O)oc2ccccc21 (centres unmarked) [7-H15, 2-chloro-N-methyl-N-[2-(2-oxo-2,3-dihydro-1,3-benzoxazol-3-yl)ethyl]propanamide]	82.4715%
O=C(CCl)Nc1c(Cl)cccc1C(F)(F)F [5-B04, 2-chloro-N-[2-chloro-6-(trifluoromethyl)phenyl]acetamide]	98.0141%
C=CC(=O)NCC(=C)c1ccccc1 [2-B09, N-(2-phenylprop-2-en-1-yl)prop-2-enamide]	87.2624%
O=C(CCl)NC(c1cc(F)ccc1F)C(F)F (centres unmarked) [7-F22, 2-chloro-N-[1-(2,5-difluorophenyl)-2,2-difluoroethyl]acetamide]	92.5161%
COc1ccc(OC)c(NC(=O)CCl)c1 [6-O04, 2-chloro-N-(2,5-dimethoxyphenyl)acetamide]	96.0091%
Cc1ccc(NC(=O)N2CCSSCC2)c(C)c1 [10-F11, N-(2,4-dimethylphenyl)-1,2,5-dithiazepane-5-carboxamide]	95.0711%
Cc1cc(C)cc(-n2c(C)cc(C(=O)CCl)c2C)c1 [10-E04, 2-chloro-1-[1-(3,5-dimethylphenyl)-2,5-dimethyl-1H-pyrrol-3-yl]ethan-1-one]	92.1099%
O=C1CCCc2cc(C(=O)CCl)ccc2N1 [10-M20, 7-(2-chloroacetyl)-2,3,4,5-tetrahydro-1H-1-benzazepin-2-one]	94.6035%
C=CC(=O)NCc1ccc(S(=O)(=O)NC2CC2)cc1 [2-P19, N-{[4-(cyclopropylsulfamoyl)phenyl]methyl}prop-2-enamide]	96.8349%
O=C(CCl)c1c[nH]c2ccccc12 [10-B05, 2-chloro-1-(1H-indol-3-yl)ethan-1-one]	108.475%
CC(Cl)C(=O)Nc1nc(-c2ccccc2)cs1 (centres unmarked) [6-L10, 2-chloro-N-(4-phenyl-1,3-thiazol-2-yl)propanamide]	85.6953%
N#CC(=Cc1ccc(C#N)cc1)C(=O)N1CCCC1 [9-P21, 4-[2-cyano-2-(pyrrolidine-1-carbonyl)eth-1-en-1-yl]benzonitrile]	93.8817%
O=C(CCl)NCCc1c(F)cccc1F [5-F20, 2-chloro-N-[2-(2,6-difluorophenyl)ethyl]acetamide]	99.5272%
C=CC(=O)N(CCO)c1ccc(C(=O)O)cc1 [1-M10, 4-[N-(2-hydroxyethyl)prop-2-enamido]benzoic acid]	88.6398%
O=C(CCl)N1CCCCc2ccc([N+](=O)[O-])cc21 [5-I18, 2-chloro-1-(8-nitro-2,3,4,5-tetrahydro-1H-1-benzazepin-1-yl)ethan-1-one]	94.3154%
O=C1C=CC(=O)N1CCc1ccc(F)cc1 [10-C21, 1-[2-(4-fluorophenyl)ethyl]-2,5-dihydro-1H-pyrrole-2,5-dione]	34.7555%
